Results filed as inconclusive are left out. The source made the active and inactive calls. Calls follow the shape of the dose curve; as a rule, active = well fitted curve in the direction sought with a large enough effect; inconclusive = small, poorly fitted or top-dose-only effect, or another doubt; inactive = no such curve, though single readings can be large or run the other way.
Target: Ferritin light chain (Equus caballus) (UniProt P02791)
Assay: qHTS Validation Assay for Identification of Novel General Anesthetics (AID 2323)
Details: horse apoferritin, anesthetic-site fluorescent probe displacement; series mostly up to 76.9 µM; activity change, negative = inhibition: at the top concentration
Description: Source: NIH Chemical Genomics Center [NCGC]
Assay Submitter: Roderic Eckenhoff, University of Pennsylvania
Screening Center PI: Christopher P. Austin, NIH
Probe Development: NIH Chemical Genomics Center [NCGC]
Anesthetic development has remained a largely empirical process. There are growing concerns about the cognitive effects of known general anesthetics and acceleration of the onset of neurodegenerative disease. The compounds' toxicity and multiple specific binding targets in the mammalian brain [4] has made them less attractive as drug leads. In this assay, a GABAergic mimetic model system, apoferritin and a profluorescent 1-aminoanthracene ligand (1-AMA), was used to construct a competitive binding assay for identification of novel general anesthetics. The assay was validated for 1-AMA using other known anesthetics, such as isoflurane (CID:3763) and propofol (CID: 4943), [6].
[1] S.L. Bianchi, T. Tran, C. Liu, S. Lin, Y. Li, J.M. Keller, R.G. Eckenhoff, and M.F. Eckenhoff, Brain and behavior changes in 12-month-old Tg2576 and nontransgenic mice exposed to anesthetics. Neurobiol Aging 29 (2008) 1002-10.
[2] Z. Xie, Y. Dong, U. Maeda, R.D. Moir, W. Xia, D.J. Culley, G. Crosby, and R.E. Tanzi, The inhalation anesthetic isoflurane induces a vicious cycle of apoptosis and amyloid beta-protein accumulation. J Neurosci 27 (2007) 1247-54.
[3] P. Honegger, and J.M. Matthieu, Selective toxicity of the general anesthetic propofol for GABAergic neurons in rat brain cell cultures. J Neurosci Res 45 (1996) 631-6.
[4] M.F. Eckenhoff, K. Chan, and R.G. Eckenhoff, Multiple specific binding targets for inhaled anesthetics in the mammalian brain. J Pharmacol Exp Ther 300 (2002) 172-9.
[5] C.A. Butts, J. Xi, G. Brannigan, A.A. Saad, S.P. Venkatachalan, R.A. Pearce, M.L. Klein, R.G. Eckenhoff, and I.J. Dmochowski, Identification of a fluorescent general anesthetic, 1-aminoanthracene. Proc Natl Acad Sci U S A 106 (2009) 6501-6.
[6] W.A. Lea, J. Xi, A. Jadhav, L. Lu, C.P. Austin, A. Simeonov, and R.G. Eckenhoff, A high-throughput approach for identification of novel general anesthetics. PLoS One 4 (2009) e7150.
Three uL of reagents (free 1-AMA (50% saturated solution of 1-aminoanthracene
in PBS) in columns 3, 4 as negative control and 1-AMA/apoferritin mixture (10 uM horse-spleen apoferritin in 50% saturated 1-aminoanthracene in PBS) in columns 1, 2, 5-48) was dispensed into 1536-well Greiner black assay plates. Compounds (23 nL) were transferred via Kalypsys pintool equipped with 1,536-pin array (10 nL slotted pins, V&P Scientific, San Diego, CA). Titration of the positive control, propofol, were delivered via pin transfer from separate control plates to the 2nd column of each assay plate. The starting concentration of the control, dissolved in DMSO, was at 160 mM, followed by two-fold dilution points in duplicate, for a total of 16 concentrations. The plates were incubated for 10 min at room temperature, and then read on an EnVision HTS multilabel reader (Perkin-Elmer, Waltham, MA) (end point read, 3 min/plate) using Fura2 BFP excitation filter (380 nm, bandwidth 10 nm) and fluorescein emission filter (535 nm, bandwidth 25 nm) set. A LANCE/DELFIA dichroic mirror with a cutoff wavelength at 400 nm was used to maximize signal accuracy and strength. Vehicle-only plates, with DMSO being pin-transferred to the entire column 5-48 compound area, were inserted uniformly at the beginning and the end of each library in order to monitor for and record any shifts in the background. Activity was computed as the normalized fluorescence response relative to free 1-AMA and 1-AMA/apoferritin complex values. Concentration-effect relationships were derived by using curve fitting algorithms developed in-house (http://ncgc.nih.gov/pub/openhts/). A four parameter Hill equation was fitted to the concentration-response data by minimizing the residual error between the modeled and observed responses.
% is scaled to controls: 0 for no effect and ±100 for the full control effect.

Chain of Ferritin light chain (Equus caballus) (P02791 2-175 limits assumed): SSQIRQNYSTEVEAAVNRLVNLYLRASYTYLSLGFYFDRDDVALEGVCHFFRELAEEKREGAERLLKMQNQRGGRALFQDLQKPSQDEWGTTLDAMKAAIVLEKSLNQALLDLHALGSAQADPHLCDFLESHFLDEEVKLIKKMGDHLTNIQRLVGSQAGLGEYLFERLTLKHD

Row | Structure (SMILES) | activity change, negative = inhibition
1 | NC(=O)c1cccc(N)c1 | 85.3% (inactive)
2 | CCCCS(=N)(=O)CCC(N)C(=O)O (stereo not given) | 1.02% (inactive)
3 | COc1cc2ncnc(Nc3cccc(Cl)c3)c2cc1OC | 55% (inactive)
4 | CC(C)(C)NC(=O)[C@H]1CC[C@H]2[C@@H]3CC[C@H]4NC(=O)C=C[C@]4(C)[C@H]3CC[C@]12C | -16.4% (inactive)
5 | Cc1ccc(S(=O)(=O)N[C@@H](Cc2ccccc2)C(=O)CCl)cc1 | -16.2% (inactive)
6 | OCc1ccc(-c2nn(Cc3ccccc3)c3ccccc23)o1 | 100% (inactive)
7 | O=C(O)C1CCCN(CCC=C(c2ccccc2)c2ccccc2)C1 (stereo not given) | -3.12% (inactive)
8 | CCN1CCCC1CNC(=O)c1cc(S(N)(=O)=O)ccc1OC (stereo not given) | -4.35% (inactive)
9 | CC(C)NCC(O)c1ccc(NS(C)(=O)=O)cc1 (stereo not given) | -2.49% (inactive)
10 | CC1=C(C(=O)O)N2C(=O)[C@@H](NC(=O)C(N)c3ccccc3)[C@H]2SC1 (stereo not given in full) | 0.889% (inactive)
